This is part of a sample that, as a whole, favours compounds with a hit. Of some 79,000 tested, about 15% had one in any assay. Active and inactive are the calls of the source. Cut-off read from the data, not from the text of the source: active = growth inhibition above about 70%; inactive = the rest.
Columns and labels:
[1] = NCI Yeast Anticancer Drug Screen. Data for the rad50 strain (AID 155);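 note: 0% = growth of vehicle-only cultures of the same strain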; settings: S. cerevisiae rad50 strain growth inhibition, active compounds read high
How it was run: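 DNA repair mutant yeast, compound exposure, growth read-out; inhibition is taken relative to vehicle.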

[2] = NCI Yeast Anticancer Drug Screen. Data for the mec2-1 strain (AID 157); settings: S. cerevisiae mec2-1 strain, active compounds read high
How it was run: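 Each compound was tested on mec2-1 yeast, a strain altered in DNA damage repair or cell cycle control. Growth inhibition is reported relative to vehicle.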

[3] = NCI Yeast Anticancer Drug Screen. Data for the sgs1 mgt1 strain (AID 161);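 note: 0% = growth of cultures given vehicle only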; settings: S. cerevisiae sgs1 mgt1 strain, active compounds read high
How it was run: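 Mutant yeast exposed to compound; growth scored against vehicle-only wells.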

[4] = NCI Yeast Anticancer Drug Screen. Data for the cln2 rad14 strain (AID 165);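 note: 0% = growth equal to vehicle treated cultures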; settings: S. cerevisiae cln2 rad14 strain, active compounds read high
How it was run: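 Test compounds were added to cln2 rad14 yeast cultures; inhibition of growth was then determined by comparison with vehicle treatment.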

[5] = NCI Yeast Anticancer Drug Screen. Data for the bub3 strain (AID 167); settings: S. cerevisiae bub3 mutant strain, active compounds read high
How it was run: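 In this screen, a yeast mutant lacking normal mitotic checkpoint function is challenged with compound. Relative growth versus vehicle gives the inhibition value.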

[6] = NCI Yeast Anticancer Drug Screen. Data for the mlh1 rad18 strain (AID 175); settings: S. cerevisiae mlh1 rad18 strain growth inhibition, active compounds read high
How it was run: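 Inhibition values reflect reduced growth of mutant yeast versus vehicle-treated controls following compound exposure; the mutations affect DNA damage repair.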

[7] = at 5.0 µM (retest, dose inferred, filed as 0.5)
[8] = at 50.0 µM (retest, dose inferred, filed as 5.0)

Measured: growth inhibition

CCc1cccc(C(C)(C)C)c1NC(=S)/N=C/C(C(=O)c1ccccc1)=C(\O)c1ccccc1
inactive: [1]; [7] -4% | [2]; [7] -11% | [2]; [8] 66% | [2]; at 50.0 µM 55.3% | [3]; [7] -10% | [3]; [8] 43% | [3]; at 50.0 µM 68.9% | [4]; [7] -13% | [4]; [8] 45% | [4]; at 50.0 µM 48.1% | [5]; [7] -12% | [5]; [8] 48% | [6]; [7] -4% | [6]; [8] 65%
active: [1]; [8] 70% | [1]; at 50.0 µM 77.2% | [5]; at 50.0 µM 80.3% | [6]; at 50.0 µM 75.6%

ON=C1Cc2ccccc2-c2ccccc2C1
inactive: [1]; [7] 2% | [1]; [8] 1% | [1]; at 50.0 µM -23% | [2]; [7] 2% | [2]; [8] 5% | [2]; at 50.0 µM -11.1% | [3]; [7] 8% | [3]; [8] 4% | [3]; at 50.0 µM -3.3% | [4]; [7] 1% | [4]; [8] 7% | [4]; at 50.0 µM 39.2% | [5]; [7] -5% | [5]; [8] 1% | [5]; at 50.0 µM 6.1%

COC1CCCCC1C(=O)C(C#N)C1CCCCC1C1CCCCC1 (configuration not stated)
inactive: [1]; [7] 4% | [1]; [8] -2% | [2]; [7] 3% | [2]; [8] -6% | [3]; [7] 7% | [3]; [8] 7% | [4]; [7] -5% | [4]; [8] 0% | [5]; [7] -3% | [5]; [8] -3% | [6]; [7] 0% | [6]; [8] 3%
active: [1]; at 50.0 µM 96% | [2]; at 50.0 µM 95.5% | [3]; at 50.0 µM 97% | [4]; at 50.0 µM 98.5% | [5]; at 50.0 µM 96.7% | [6]; at 50.0 µM 98.3%

CC[N+](CC)(CC)Cc1ccc(C[N+](CC)(CC)CC)cc1
active: [4]; at 50.0 µM 92.4% | [5]; at 50.0 µM 95.5%
inactive: [1]; [7] 8% | [1]; [8] -4% | [1]; at 50.0 µM 16.9% | [2]; [7] 1% | [2]; [8] -2% | [2]; at 50.0 µM 54.2% | [3]; [7] 6% | [3]; [8] -15% | [3]; at 50.0 µM -0.8% | [4]; [7] 4% | [4]; [8] 7% | [5]; [7] 5% | [5]; [8] -4% | [6]; [7] 2% | [6]; [8] -4% | [6]; at 50.0 µM 17.4%

O=C(Nc1ccc(Cl)cc1)NS(=O)(=O)c1ccc2c(c1)CCC2
inactive: [1]; [7] -18% | [1]; [8] 35% | [1]; at 50.0 µM 59.2% | [2]; [7] -40% | [2]; [8] 16% | [2]; at 50.0 µM 39.4% | [3]; [7] -30% | [3]; [8] 57% | [3]; at 50.0 µM 69.8% | [4]; [7] -23% | [4]; [8] 38% | [4]; at 50.0 µM 59% | [5]; [7] -14% | [5]; [8] 62% | [5]; at 50.0 µM 30.4%

O=C1C=C(c2cccc(-c3ccccc3)c2)CCC1
active: [1]; [8] 94% | [1]; at 50.0 µM 93.5% | [2]; [8] 96% | [2]; at 50.0 µM 95.3% | [3]; [8] 92% | [3]; at 50.0 µM 97.2% | [4]; [8] 92% | [4]; at 50.0 µM 95.8% | [5]; [8] 87% | [5]; at 50.0 µM 96.3%
inactive: [1]; [7] 2% | [2]; [7] -2% | [3]; [7] -5% | [4]; [7] 2% | [5]; [7] 2%

O=C(N=Nc1cccc(Cl)c1)NNc1cccc(Cl)c1
inactive: [1]; [7] 12% | [2]; [7] -11% | [3]; [7] -9% | [4]; [7] 26% | [5]; [7] -24%
active: [1]; [8] 98% | [1]; at 50.0 µM 85.8% | [2]; [8] 99% | [2]; at 50.0 µM 90.6% | [3]; [8] 91% | [3]; at 50.0 µM 83.2% | [4]; [8] 99% | [4]; at 50.0 µM 83.5% | [5]; [8] 99% | [5]; at 50.0 µM 86.3%

O=C(O)c1c(Br)c(Br)c(Br)c(Br)c1-c1c2ccc(=O)cc-2oc2cc(O)ccc12
active: [1]; [7] 94% | [1]; [8] 93% | [1]; at 50.0 µM 84.1% | [2]; [7] 95% | [2]; [8] 96% | [2]; at 50.0 µM 88.7% | [3]; [7] 87% | [3]; [8] 96% | [3]; at 50.0 µM 87.1% | [4]; [7] 88% | [4]; [8] 95% | [4]; at 50.0 µM 87.8% | [5]; [7] 91% | [5]; [8] 95% | [5]; at 50.0 µM 85.8%

Cc1ccc(NNC2=NC(=S)NC(=O)C2)cc1
inactive: [1]; [7] 12% | [2]; [7] 8% | [3]; [7] 18% | [4]; [7] -8% | [5]; [7] 9% | [6]; [7] 18%
active: [1]; [8] 97% | [1]; at 50.0 µM 97.5% | [2]; [8] 98% | [2]; at 50.0 µM 96.9% | [3]; [8] 97% | [3]; at 50.0 µM 80.6% | [4]; [8] 95% | [4]; at 50.0 µM 84.8% | [5]; [8] 97% | [5]; at 50.0 µM 97.8% | [6]; [8] 97% | [6]; at 50.0 µM 98.3%

CN=c1ss/c(=N\C(=S)N(C)C)n1-c1ccccc1
inactive: [1]; [7] -10% | [1]; [8] -10% | [1]; at 50.0 µM -17.1% | [2]; [7] -11% | [2]; [8] 7% | [2]; at 50.0 µM -7.45% | [3]; [7] 13% | [3]; [8] -20% | [3]; at 50.0 µM -18.6% | [4]; [7] 8% | [4]; [8] 13% | [4]; at 50.0 µM 4.45% | [5]; [7] 4% | [5]; [8] 7% | [5]; at 50.0 µM 42.5% | [6]; [7] -20% | [6]; [8] 3% | [6]; at 50.0 µM -22.5%

COc1nc2nc(SC(CC(=O)O)C(=O)c3ccc(Cl)cc3)[nH]c2c2ccccc12 (configuration not stated)
inactive: [1]; [7] 1% | [1]; [8] 7% | [1]; at 50.0 µM 10.1% | [2]; [7] 0% | [2]; [8] 1% | [2]; at 50.0 µM 7.45% | [3]; [7] 2% | [3]; [8] -18% | [3]; at 50.0 µM -3.85% | [4]; [7] 2% | [4]; [8] -15% | [4]; at 50.0 µM -12.1% | [5]; [7] -2% | [5]; [8] -1% | [5]; at 50.0 µM -5.45% | [6]; [7] -1% | [6]; at 50.0 µM 32.9%

From PubChem BioAssay (NCI)
